From PubChem BioAssay
A selection: hits, their analogues and other compounds. The true share with any hit is near 1.5%.
APE1 inh – inhibitors of human APE1 endonuclease | P27695 | recombinant APE1, TAMRA/BHQ-2 abasic DNA cleavage fluorescence | Potency, µM (series often up to 65.8 µM), for the others: at the highest dose activity change, negative = inhibition, usual class: inhibitors | 350,000 compounds, 0.35% hits | AID 2517;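 note: potency is the fitted concentration of half-maximal effect; plate controls were vehicle for no effect and reference inhibitor for full effect; nearly all actives have a fitted effect of over 55% in size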
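Incision of a quenched TAMRA/BHQ-2 THF abasic-site duplex (50 nM) by 0.75 nM APE1, after 15 min compound preincubation, measured as fluorescence increase over three 60 s reads. Values normalized to buffer, DMSO and NSC13755 control wells.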
PI5P4K alpha inh – blocks human PI5P4K alpha kinase activity | AID 652105 | max response, % | PI5P4Kalpha enzyme, ADP-Glo luminescence, 60 min; active compounds read low | P48426 | 330,000 compounds, 1.2% hits; active = max response of -50% or lower; inconclusive = between -30% and -50%; inactive = -30% or higher; note: value at the top dose of about 77 µM
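Reactions run in 0.038 M HEPES pH 7.4, 0.28 mM EGTA, 0.1% CHAPS and 5% DMSO, with PI5P4Kalpha, substrate, compound and 5 microM ATP final, one hour at room temperature. Readout is ADP-Glo luminescence.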
BLM helicase inh – inhibitors of human Bloom syndrome helicase BLM. recombinant BLM DNA unwinding, fluorescence dequenching. Potency, µM (top dose mostly 56.1 µM), inactives show at the highest dose activity change, negative = inhibition, most hits filed as inhibitors. 350,000 compounds, 0.2% hits. AID 2528;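 note: potency is the fitted concentration of half-maximal effect; plate controls were vehicle for no effect and no enzyme for full effect; nearly all actives have a fitted effect of over 35% in size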
FEN1 inh – inhibitors of human flap endonuclease 1 | P39748 | Recombinant FEN1 flap cleavage, fluorescence, 15 min | Potency, µM (doses to about 114 µM), for inactives: at the highest dose activity change, negative = inhibition, hits mostly inhibitors | 390,000 compounds, 0.35% hits | AID 588795; note: potency is the fitted concentration of half-maximal effect; nearly all actives have a fitted effect of over 65% in size
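Recombinant FEN1 (10 nM) was preincubated with pin-transferred compounds for 15 min at room temperature, then flap DNA substrate (50 nM final) was added. Plates were read at 0 and 15 min, and normalized concentration–response data were fitted to a four-parameter Hill equation.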
WRN helicase inh – WRN helicase (human) inhibition; Q14191; WRN helicase unwinding, fluorescent forked duplex, kinetic; Potency, µM (highest dose often 114 µM), for the others: top-dose activity change, negative = inhibition, usual class: inhibitors; 360,000 compounds, 0.46% hits; AID 651768; note: potency is the fitted concentration of half-maximal effect; nearly all actives have a fitted effect of over 55% in size
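Screening of the MLSMR collection measured strand separation of a quenched forked DNA duplex (100 nM) by 20 nM WRN with 2 mM ATP, all final. Compounds were preincubated with enzyme 15 min at room temperature.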
RECQ1 inh – inhibitors of human RECQ1 DNA helicase. P46063. RECQ1 DNA unwinding, red fluorescence kinetic read. Potency, µM (series often up to 57.3 µM), for the others: at the highest dose activity, negative = inhibition, actives largely listed as inhibitors. 240,000 compounds, 0.54% hits;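 note: potency is the fitted concentration of half-maximal effect; plate controls were vehicle for no effect and no enzyme for full effect; nearly all actives have a fitted effect of over 30% in size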
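RECQ1T1 50 nM; forked duplex (20 bp + 30-nt ss tails) 200 nM, ATP 2 mM final; pH 8.0, 2 mM MgCl2, 2.5 ug/ml poly(dI-dC); 15 min compound preincubation; discontinuous kinetic read over 2 h at RT.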
Active calls of the source: *; i = inactive; ? = inconclusive; · = no result shown; ! = not active in a repeat; [ ] = dose if it differs, or a comment. Unless noted, calls come from the whole dose curve; as a rule, active = well fitted curve in the direction sought with a large enough effect; inconclusive = small, poorly fitted or top-dose-only effect, or another doubt; inactive = no such curve, though single readings can be large; an effect the other way counts as inactive or inconclusive. Unless noted, % is set by controls: 0 for no effect and ±100 for the full control effect.

SMILES | APE1 inh | PI5P4K alpha inh | BLM helicase inh | FEN1 inh | WRN helicase inh | RECQ1 inh
COc1cccc(NC(=O)c2oc3ccccc3c2NC(=O)Cc2cccc(C)c2)c1 | · | · | -8% | 12% | · | ·
O=C(NNC(=O)c1cccnc1)NC1CCCCC1 | -3% | 0 | -5% | -2% | 3% | 1%
C=CCn1c(COc2ccc(F)cc2)nnc1SCC(=O)NC1CCCC1 | 3% | 4 | · | 1% | 3% | ·
COc1cccc(Cn2c(=O)n(-c3ccccc3C)c(=O)c3c2c2cc(C)ccc2n3C)c1 | · | · | 0% | 2% | · | ·
CN(C)c1c(Cl)cc(/C=C/c2ccnc3ccccc23)cc1Br | · | · | · | -31% | · | ·
Cn1nnnc1SCC1=C(C(=O)O)N2C(=O)C(NC(=O)C(O)c3ccccc3)C2SC1 (configuration not stated) | -1% | · | -8% | · | · | i
COc1cc(N=c2ssnc2Cl)c(OC)cc1Cl | -12% | -68* | -2% | ? | 56µM*! | i
C#CCOCCOCCOCCNc1nc(N2CCN(C(=O)CCCCCCCCCCNC(=O)Cn3cc(CCCCCN)nn3)CC2)nc(N2CCN(C(=O)CCCCCCCCCCNC(=O)Cn3cc(C[C@@H](C)O)nn3)CC2)n1 | ? | -65* | · | 79µM* | 25µM* | ·
COc1cc(-c2cnc3c(NC=O)cc(-c4ccsc4)cn23)cc(OC)c1OC | · | -24 | · | · | ? | ·
CC[C@H](C)[C@H](NC(=O)[C@H](C)NC(=O)CNC(=O)[C@H](CCCN=C(N)N)NC(=O)[C@H](C)NC(=O)[C@H](CC(C)C)NC(=O)[C@H](CCC(=O)O)NC(=O)[C@H](CC(C)C)NC(=O)[C@H](C)NC(=O)[C@@H](N)CCC(=O)O)C(=O)N[C@@H](Cc1ccccc1)C(=O)N[C@@H](CCC(N)=O)C(=O)N[C@@H](C)C(=O)O | 2% | · | -4% | · | · | 0%
O=C(CSc1cn(CC(=O)N2CCCC2)c2ccccc12)Nc1ccc(Cl)cc1 | · | · | 0% | -13% | · | ·
O=C1CSc2ccc(S(=O)(=O)NCc3ccccc3Cl)cc2N1 | -2% | -1 | 0% | 0% | -6% | ·
COc1cc2c(cc1O)CCN[C@@]21CS[C@H]2c3c(OC(C)=O)c(C)c4c(c3C(COC1=O)N1C2C2c3c(cc(C)c(OC)c3O)CC([C@@H]1O)N2C)OCO4 (some centres not stated) | · | · | 10µM* | · | · | ·
O=C(O)c1cc(-c2ccc(/C=N/NC(=S)Nc3ccccc3)o2)ccc1Cl | ? | -72* | 4% | -19% | ? | ?
CCCCN(C(=O)c1cccc(-n2cccc2)c1)c1c(N)n(Cc2ccccc2)c(=O)[nH]c1=O | 2.7µM* | · | · | · | · | ·
CCc1ccccc1NC(=O)CCS(=O)(=O)c1ccc(Br)cc1 | -4% | -2 | 0% | -7% | -9% | ·
Cn1c(=S)[nH]c2[nH]c(=O)cnc2c1=O | 1% | -52* | 3% | -2% | -10% | -17%
CSc1ccc(CNC(=O)c2cc3c(=O)n(Cc4ccco4)ccc3nc2C)cc1 | · | · | 1% | 89µM* | · | ·
COc1ccc(-c2nc3c(c(SCC(=O)Nc4ccccc4OC)n2)Cc2cccc(C)c2O3)cc1 | · | · | -6% | 21% | · | ·
COc1ccc(OC)c2sc(NC(=O)c3ccc(S(=O)(=O)N4CCCC4)cc3)nc12 | · | · | -1% | -4% | · | ·
CC1=C(C(=O)OCc2ccccc2)C(c2ccc(C#N)cc2)NC(=O)N1CCCC(=O)O (configuration not stated) | 29% | -90* | -11% | 2% | -10% | 2%
CCc1c(C)sc2c1CCN(Cc1ccc(F)cc1)C2c1ccccc1 (configuration not stated) | · | · | 4% | -10% | · | ·
CCOC(=O)c1c(N)sc2c1CCN(Cc1ccccc1)C2 | -2% | · | 27% | -21% | · | i
COc1cccc(O)c1O | 2.5µM* | · | 0% | · | · | -30%
O=S(=O)(c1ccc(-c2n[nH]c(=S)o2)cc1)N1CCCCC1 | 2% | -77* | -2% | 3% | -18% | ·
SMILES | APE1 inh | PI5P4K alpha inh | BLM helicase inh | FEN1 inh | WRN helicase inh | RECQ1 inh
Cc1ccc(N2CCN(C(=O)c3cc4cc5ccc(C)cc5nc4s3)CC2C)cc1 (configuration not stated) | · | · | -1% | -2% | · | ·
O=C(CNC(=O)N1CC(=O)Nc2ccccc21)Nc1cc(Cl)ccc1Cl | 37% | 0 | 1% | 40µM* | 1%[11.6 µM] | ·
CCOc1cc(/C=C2\C(=O)N(c3nc(-c4ccc(Br)cc4)cs3)N=C2c2ccccc2)ccc1O | 3% | -83* | ? | 50µM* | -35% | -23%
CC12C=C(/C=C/C=C/c3ccco3)C(C)(C1)C(/C=C/c1ccco1)CC2=O (configuration not stated) | ? | · | -3%[12.4 µM] | · | · | 1.4µM*
CC1(C)CC[C@]2(C(=O)O)CC[C@]3(C)C(=CC[C@@H]4[C@@]5(C)CC[C@H](O)C(C)(C)[C@@H]5CC[C@]43C)[C@@H]2C1 | -10% | ? | -3% | 13% | 15% | i
O=C(Nc1cc(Cl)cc(Cl)c1)c1cc(S(=O)(=O)N2CCc3ccccc3C2)ccc1F | · | · | -4% | 8% | · | ·
CCCCCCC[n+]1c(/C=C/c2ccc(N(C)C)cc2)sc2ccccc21 | · | · | · | 35µM* | · | ·
COc1ccc(Nc2nc(-c3sc(N)nc3C)cs2)cc1 | -1% | -21 | -3% | -8% | -8% | -3%
COc1ccccc1N1CSC2=C(C#N)C(c3ccc(SC)cc3)CC(=O)N2C1 (configuration not stated) | -3% | -83* | -30% | ? | -24% | ?
O=c1c2ccccc2sn1-c1ccc(Cl)cc1Cl | · | -105* | · | · | -3% | ·
Cc1ccc(C)c(NC(=O)C2CCN(c3cc(C)nc4c(-c5ccc(Cl)cc5)c(C)nn34)CC2)c1 | · | · | -3% | -5% | · | ·
Cc1ccc(CNc2ccc(N3CCN(C(=O)OC(C)(C)C)CC3=O)cc2)cc1 | 21% | · | · | · | · | ·
O=[N+]([O-])c1ccc(/C=N/NC(=S)Nc2ccccc2)o1 | 24% | -60* | 0% | -12% | -34% | 1%
CCc1nnc(N/N=C/c2cc(Br)c(O)cc2O)n1N | 2% | -69* | -4% | 1% | -9%[11.6 µM] | ·
Cc1ccc(S(=O)(=O)N2CCN(c3nc(-c4cccs4)nc4ncccc34)CC2)cc1 | · | · | · | 6% | · | ·
O=C1OC2(c3ccccc31)c1cc(I)c(O)c(I)c1Oc1c2cc(I)c(O)c1I | 27µM* | · | 22µM* | · | · | 28µM*
CN(CC(=O)Nc1c(Cl)cccc1Cl)C(=O)c1cccc(S(=O)(=O)NCc2ccccc2)c1 | 11% | -5 | · | -1% | 11% | ·
Cc1ccc(C)c(Cn2c3ccccc3c3cnn(CC(=O)NC4CCC(C)CC4)c(=O)c32)c1 (configuration not stated) | · | · | -2% | -7% | · | ·
Cc1ccccc1/C=N/Nc1ccnc2cc(Cl)ccc12 | ? | -75* | -9% | -15% | -17% | ?
COC(=O)c1ccc(OCC2c3cc(OC)c(OC)cc3CCN2C(=O)c2cccc(C)c2)cc1 (configuration not stated) | · | · | -10% | -2% | · | ·
N#CCC(=O)Nc1ccc(C(=O)OCC(=O)NC(=O)NCc2ccco2)cc1 | 10% | -55* | · | 3% | -36% | ·
NN1C(=O)c2cccc3c(C(=O)O)ccc(c23)C1=O | -7% | -64* | 5% | 4% | 4% | -6%
COc1ccc(NC(=O)c2ccc(N3C(=O)C4CC=C(Cl)CC4C3=O)cc2)cc1 (configuration not stated) | 1% | -51* | -4% | 9% | -19% | ·
